The whole screen tested about 53,000 compounds, of which about 900 (1.7%) showed an effect of 50% or more. This excerpt belongs to a sample that is enriched for strong results.
tested on: Mycobacterium tuberculosis; assay: Cornell - Phenotypic assay to identify agents that inhibit growth of Mycobacterium tuberculosis; assay type: functional; design: scale not given: direction of the effect not stated beside the values; settings: 10 mM as filed; unlikely as a test dose

SMILES | Percent Effect
O=C(O)c1nnn(-c2ccc(F)c(F)c2)c1-c1ccncc1 | 8.364%
N#Cc1nccnc1N1CCC(Cc2ccccc2)C1 (stereo not given) | 17.71%
COc1ccc(CNC(=O)NC(C)(C(=O)O)c2ccco2)cc1F (stereo not given) | -25.47%
C[C@@H](O)CNC(=O)c1nc(Cc2c(Cl)cccc2Cl)no1 | 33.25%
OCC1CN(Cc2nc(C(F)(F)F)cs2)c2ccccc2O1 (stereo not given) | 105.7%
Br.O=C(CN(C1=NCCCCC1)c1ccc(Cl)cc1)c1ccccc1 | 14.11%
CNC(=O)NC(=O)CN1CCN(c2ccc(C(=O)OC)cc2)CC1C (stereo not given) | -3.666%
COc1ccc(NC(=O)C2CC(=O)n3cnnc3S2)cc1 (stereo not given) | 106.3%
Cn1ncc2c1NC(=O)CC2c1c(F)cccc1Cl (stereo not given) | 13.6%
CCc1nccn1C1CCCN(C(=O)c2cccc3c2OCO3)C1 (stereo not given) | -43.9%
Cc1cc(C[C@@H]2CCC[C@H]2NCc2cc(C)c(O)c(C)c2)on1.O=C(O)CC(O)(CC(=O)O)C(=O)O | 77.55%
CC(C)N1CC(n2ccnc2-c2nccn2C)CC1=O (stereo not given) | -23.92%
COc1cccc([C@@H]2CCN(Cc3cn(C)c4ccccc34)C[C@H]2O)c1 | -6.919%
Cn1nc(Cl)cc1C(=O)N1CCC(C(=O)c2nc3ccccc3s2)CC1 | -10.64%
CN(C)[C@@H]1CN(Cc2ccccc2O)C[C@H]1c1cn(C)c2ccccc12.Cl | 107.3%
CCN(CC)C(=O)CSc1nnc(CCNC(=O)OC(C)(C)C)o1 | -12.06%
Cc1ccoc1C(=O)NC1CCN(Cc2ccccc2C#N)CC1 | -4.356%
Cc1ocnc1CNC(=O)Nc1ccc(N2CCOC(C)C2)cc1 (stereo not given) | 104%
Cc1cnc(C(=O)N2CCN3C[C@H](OCc4cccnc4)C[C@H]3C2)cn1 | -31.84%
O=C(CCc1ccco1)N1CCC(Nc2cccnn2)CC1 | -37.65%
CN(CCn1nc2ccccn2c1=O)CC(=O)NC1CC1 | -0.7088%
O=C(NC1CC1)[C@H]1CN(Cc2ccccc2)C[C@@H]1C(=O)c1ccccc1 | 30.86%
CNc1ncc2c(n1)CN(CCc1ccc(C)cc1)C2=O | 8.766%
Cc1cc(C)nc(N2CCc3ccc(OC(F)F)cc3C2)n1 | 108.4%
CCOCC1CN(Cc2ccc(OC)cc2)Cc2nn(C)cc21.O=C(O)C(F)(F)F (stereo not given) | -10.16%

SMILES | Percent Effect
CC(c1cccnc1)N(C)C(=O)NCCOc1ccc(C#N)cc1 (stereo not given) | 12.58%
Cc1nn(C)c(Cl)c1CNCc1cccnc1N1CCCCC1.Cl | 10.36%
CCCc1nnc2sc(CC3CN(Cc4ccccc4)CCO3)nn12 (stereo not given) | 22.38%
CC(C)(C#N)C(=O)Nc1nccn1Cc1ccc(Br)cc1 | 15.16%
CCn1ccnc1CN1CCCN(C(=O)COC2CCCC2)CC1 | -24.49%
O=C(O)C(F)(F)F.O=C1Nc2ccccc2C12CCN(Cc1nccs1)CC2 | -8.416%
Cc1nn2c(N3CCC(O)C3)cc(-c3ccccc3)nc2c1C (stereo not given) | 16.78%
c1ncc(CN2CC(Cc3nccc4cc[nH]c34)C2)cn1 | 24.55%
O=C1COC2(CCN(Cc3ccco3)CC2)CN1Cc1cccnc1 | 24.6%
N#Cc1ncn(CCC(=O)Nc2ccccc2F)n1 | 26.46%
CC(NC(=O)OC(C)(C)C)c1nnc(S(=O)(=O)Cc2ccc(Cl)cc2)o1 (stereo not given) | 103.3%
CN(C)c1ccc(C2CCN(c3cnccn3)CC2)nc1 | 63.52%
FC(F)c1nnc2ccc(N3CCC4(CCCCC4)C3)nn12 | 52.01%
CC(N)Cc1ccccc1Sc1ccc(O)cc1.CC(N)Cc1ccccc1Sc1ccc(O)cc1.O=C(O)C(=O)O (stereo not given) | 102.6%
Cc1ccc(N2N=C(C(=O)NCC3CC3)S(=O)(=O)c3cccnc32)cc1 | 11.26%
Cc1nn(C)c(N(C)C)c1CNCC(O)COc1ccccc1.Cl (stereo not given) | 25.02%
Cc1cc(N2CCC(O)(CN(C)C(=O)CCN)C2)c2cnccc2n1 (stereo not given) | 27.99%
Cc1nc(N)cc(N2CCCC(COc3cccc(F)c3)C2)n1 (stereo not given) | 43.67%
CCCc1ccc(OC23CCCN(CC2)C3)c(OC)c1 (stereo not given) | 51.62%
COc1cc(CNCc2c(C)nn(C)c2N(C)C)ccn1 | 97.38%
O=C(NC[C@]12COC[C@H]1CN(CC1CCOCC1)C2)c1ccccc1.O=C(O)C(F)(F)F | 14.72%
CCC(C)NC(=O)NCc1cc2n(n1)CCCN(C1CCCCC1)C2 (stereo not given) | -10.73%
CC(O)CNc1nc(-c2cccnc2)nc2c1CCC2 (stereo not given) | 12.92%
O=C(NCCc1cccs1)C1(N2CCCCC2)Cc2ccccc2C1 | 15.22%
Cc1n[nH]c(C2CN(CC(=O)NCCC3=CCCCC3)CCO2)n1 (stereo not given) | -4.775%
